Measurements as given in PubChem BioAssay (Tox21).
Values joined by “and” are separate entries in the source; they are usually repeats but may differ in a detail not shown here. Equal values may be shown once. Inconclusive results are not listed. Active and inactive are the calls of the source. The call rests on the fitted dose curve; in most records, active means well fitted curve in the direction sought with a large enough effect in the repeat runs; inconclusive means weak or mixed curves; inactive means no such curve, though single readings can be large; an effect the other way counts as inactive or inconclusive.

Tests used:
[1] = qHTS RealTime-Glo MT Cell Viability Assay in HepG2 cells - 40 hour (AID 1224870); further: nearly all actives have a fitted effect of over 50% in size
Method in brief: (§1)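 Real-time viability: cells seeded at 600 per well together with NanoLuc and cell-permeant prosubstrate, compounds added after 5 h incubation. Luminescence tracked at 0, 8, 16, 24, 32 and 40 h of exposure.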

[2] = A CellTox Green Cytotoxicity Assay to monitor cytotoxicity in HEK293 cells - 40 hour (AID 1224871); further: nearly all actives have a fitted effect of over 45% in size; further: potency means the concentration at half of the fitted maximal effect
Method in brief: (§2)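 Real-time, in one plate: 600 HEK293 cells/well with dead-cell DNA dye, pinned compound after 5 h, 37 C incubation over 40 h; viable cells give no appreciable fluorescence.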

[3] = qHTS RealTime-Glo MT Cell Viability Assay in HEK293 cells - 16 hour (AID 1224872); further: nearly all actives have a fitted effect of over 50% in size; further: potency means the concentration at half of the fitted maximal effect
Method in brief: (§3)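 Homogeneous bioluminescent viability format in HEK293 cells (600 cells/well). Following 5 h at 37 C/5% CO2, 23 nL compound was pintooled; the signal was measured repeatedly during 40 h incubation.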

[4] = qHTS RealTime-Glo MT Cell Viability Assay in HEK293 cells - 40 hour (AID 1224874); settings: RealTime-Glo luminescence; max response: active compounds read low; further: nearly all actives have a fitted effect of over 50% in size; further: potency means the concentration at half of the fitted maximal effect
Method in brief: (§4)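 Kinetic, non-lysing viability readout. Seed HEK293 (600/well) with reagent, incubate 5 h at 37 C/5% CO2, pin 23 nL compound in DMSO, incubate at 37 C, read luminescence at 0, 8, 16, 24, 32, 40 h.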

[5] = A CellTox Green Cytotoxicity Assay to monitor cytotoxicity in HEK293 cells - 24 hour (AID 1224875); further: series mostly up to about 77 µM; nearly all actives have a fitted effect of over 45% in size
Method in brief: as §2

[6] = A CellTox Green Cytotoxicity Assay to monitor cytotoxicity in HepG2 cells - 16 hour (AID 1224876); further: nearly all actives have a fitted effect of over 45% in size; further: potency means the concentration at half of the fitted maximal effect
Method in brief: (§5)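 Cytotoxicity was tracked as dead-cell DNA fluorescence in HepG2 cells treated with test compounds at 37 C; each time-point value comes from one kinetic series spanning 0, 8, 16, 24, 32 and 40 h.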

[7] = A CellTox Green Cytotoxicity Assay to monitor cytotoxicity in HepG2 cells - 40 hour (AID 1224879); further: nearly all actives have a fitted effect of over 40% in size; further: potency means the concentration at half of the fitted maximal effect
Method in brief: as §5

[8] = A CellTox Green Cytotoxicity Assay to monitor cytotoxicity in HEK293 cells - 32 hour (AID 1224881); further: nearly all actives have a fitted effect of over 40% in size; further: potency means the concentration at half of the fitted maximal effect
Method in brief: as §2

[9] = A CellTox Green Cytotoxicity Assay to monitor cytotoxicity in HepG2 cells - 0 hour (AID 1224882); further: nearly all actives have a fitted effect of over 35% in size
Method in brief: as §5

[10] = A CellTox Green Cytotoxicity Assay to monitor cytotoxicity in HepG2 cells - 32 hour (AID 1224883); further: nearly all actives have a fitted effect of over 50% in size; further: potency means the concentration at half of the fitted maximal effect
Method in brief: as §5

[11] = A CellTox Green Cytotoxicity Assay to monitor cytotoxicity in HEK293 cells - 8 hour (AID 1224884); further: nearly all actives have a fitted effect of over 35% in size
Method in brief: as §2

[12] = qHTS RealTime-Glo MT Cell Viability Assay in HEK293 cells - 24 hour (AID 1224886); further: nearly all actives have a fitted effect of over 50% in size; further: potency means the concentration at half of the fitted maximal effect
Method in brief: as §3

[13] = qHTS RealTime-Glo MT Cell Viability Assay in HepG2 cells - 0 hour (AID 1224889); further: nearly all actives have a fitted effect of over 50% in size
Method in brief: (§6)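 Cell number in HepG2 cultures estimated from NanoLuc luminescence generated by metabolic reduction of a prosubstrate by living cells. The homogeneous, nonlytic format allowed repeated reads at 0, 8, 16, 24, 32 and 40 h of compound exposure.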

[14] = qHTS RealTime-Glo MT Cell Viability Assay in HepG2 cells - 8 hour (AID 1224873); further: nearly all actives have a fitted effect of over 55% in size
Method in brief: as §1

[15] = qHTS RealTime-Glo MT Cell Viability Assay in HepG2 cells - 32 hour (AID 1224877); further: nearly all actives have a fitted effect of over 55% in size
Method in brief: as §6

[16] = A CellTox Green Cytotoxicity Assay to monitor cytotoxicity in HepG2 cells - 24 hour (AID 1224878); further: nearly all actives have a fitted effect of over 45% in size; further: potency means the concentration at half of the fitted maximal effect
Method in brief: as §5

[17] = qHTS RealTime-Glo MT Cell Viability Assay in HEK293 cells - 0 hour (AID 1224880); further: nearly all actives have a fitted effect of over 45% in size; further: potency means the concentration at half of the fitted maximal effect
Method in brief: as §4

[18] = qHTS RealTime-Glo MT Cell Viability Assay in HepG2 cells - 16 hour (AID 1224885); further: nearly all actives have a fitted effect of over 50% in size
Method in brief: as §6

[19] = A CellTox Green Cytotoxicity Assay to monitor cytotoxicity in HEK293 cells - 16 hour (AID 1224888); further: nearly all actives have a fitted effect of over 35% in size
Method in brief: as §2

[20] = qHTS RealTime-Glo MT Cell Viability Assay in HEK293 cells - 8 hour (AID 1224887)
Method in brief: as §4
On the % scale 0 is the no-effect control and ±100 the full control effect.

CO[C@H]1C=CO[C@@]2(C)Oc3c(C)c(O)c4c(O)c(c5c(c4c3C2=O)=NC2(CCN(CC(C)C)CC2)N=5)NC(=O)/C(C)=C\C=C/[C@H](C)[C@H](O)[C@@H](C)[C@@H](O)[C@@H](C)[C@H](OC(C)=O)[C@@H]1C
active: Potency [3] 42.7 µM | Potency [4] 38.1 µM | Potency [7] 47.9 µM | Potency [10] 47.9 µM | Potency [12] 38.1 µM
inactive: Potency [1] | Potency [2] | Potency [5] | Potency [6] | Potency [8] | Potency [9] | Potency [11] | Potency [13]

COC(=O)CC(=O)C(C)(C)C
inactive: Potency [1] | Potency [2] | Potency [3] | Potency [14] | Potency [5] | Potency [6] | Potency [15] | Potency [16] | Potency [7] | Potency [17] | Potency [8] | Potency [9] | Potency [10] | Potency [11] | Potency [18] | Potency [12] | Potency [19] | Potency [13]

COCCOC(=O)C1=C(C)NC(C)=C(C(=O)OC/C=C/c2ccccc2)C1c1cccc([N+](=O)[O-])c1 (stereo unspecified)
inactive: Potency [1] | Potency [2] | Potency [3] | Potency [5] | Potency [6] | Potency [16] | Potency [7] | Potency [8] | Potency [10] | Potency [11] | Potency [12]
active: Potency [17] 5.35 µM

CN(C)C(=O)Nc1ccc(Oc2ccc(Cl)cc2)cc1
active: Potency [4] 34.7 µM
inactive: Potency [1] | Potency [2] | Potency [14] | Potency [5] | Potency [15] | Potency [17] | Potency [8] | Potency [9] | Potency [11] | Potency [18] | Potency [19] | Potency [13]

C=CCOC(=O)/C=C\C(=O)OCC=C
inactive: Potency [1] | Potency [2] | Potency [3] | Potency [14] | Potency [5] | Potency [15] | Potency [16] | Potency [7] | Potency [17] | Potency [8] | Potency [9] | Potency [10] | Potency [18] | Potency [20]

COC(=O)Nc1nc2ccc(C(=O)c3cccs3)cc2[nH]1
inactive: Potency [1] | Potency [2] | Potency [14] | Potency [5] | Potency [6] | Potency [15] | Potency [16] | Potency [17] | Potency [8] | Potency [9] | Potency [11] | Potency [18]
active: Potency [4] 0.134 µM | Potency [7] 0.107 µM

N#C/C(=C1\SCC(c2ccccc2Cl)S1)n1ccnc1 (stereo unspecified)
inactive: Potency [1] | Potency [2] | Potency [14] | Potency [5] | Potency [6] | Potency [15] | Potency [16] | Potency [7] | Potency [17] | Potency [8] | Potency [9] | Potency [10] | Potency [11] | Potency [18] | Potency [19] | Potency [13]

COc1ccc(C(=O)c2cccc(O)c2)c(OC)c1
inactive: Potency [1] | Potency [2] | Potency [3] | Potency [14] | Potency [5] | Potency [6] | Potency [15] | Potency [16] | Potency [7] | Potency [17] | Potency [8] | Potency [9] | Potency [10] | Potency [11] | Potency [18] | Potency [12] | Potency [20] | Potency [13]

CC(=O)[C@H]1CC[C@H]2[C@@H]3C=CC4=CC(=O)CC[C@@]4(C)[C@@H]3CC[C@]12C
inactive: Potency [1] | Potency [2] | Potency [3] | Potency [14] | Potency [5] | Potency [6] | Potency [15] | Potency [16] | Potency [7] | Potency [17] | Potency [8] | Potency [9] | Potency [10] | Potency [11] | Potency [18] | Potency [20] | Potency [19] | Potency [13]

CSc1ccc(Oc2ccc(S(N)(=O)=O)cc2CN(C)C)cc1C
inactive: Potency [1] | Potency [2] | Potency [14] | Potency [5] | Potency [15] | Potency [8] | Potency [9] | Potency [11] | Potency [18] | Potency [13]
active: Potency [4] 38.9 µM | Potency [12] 49 µM

Cc1occc1C(=O)Nc1ccc(C(=O)N2CCC(F)(F)/C(=C\C(=O)N3CCC(N4CCCCC4)CC3)c3ccccc32)cc1
inactive: Potency [1] | Potency [2] | Potency [14] | Potency [5] | Potency [6] | Potency [15] | Potency [16] | Potency [17] | Potency [8] | Potency [9] | Potency [11] | Potency [18] | Potency [19] | Potency [13]
active: Potency [4] 6.83 µM | Potency [7] 15.3 µM | Potency [12] 5.43 µM

NC(=O)Nc1ccc(Cl)c(Cl)c1
inactive: Potency [1] | Potency [2] | Potency [3] | Potency [14] | Potency [5] | Potency [6] | Potency [15] | Potency [16] | Potency [17] | Potency [8] | Potency [9] | Potency [10] | Potency [11] | Potency [18] | Potency [12] | Potency [20] | Potency [19]

Cc1cc(O)c(C(C)C)cc1Cl
active: Potency [2] 38.9 µM | Potency [6] 24.5 µM | Potency [16] 27.5 µM | Potency [7] 34.7 µM | Potency [8] 38.9 µM | Potency [10] 34.7 µM
inactive: Potency [1] | Potency [3] | Potency [14] | max response [4] -23.1% and 3.73% | Potency [15] | Potency [17] | Potency [9] | Potency [18] | Potency [20] | Potency [19] | Potency [13]

N#C/C(=C1/SC[C@@H](c2ccc(Cl)cc2Cl)S1)n1ccnc1
inactive: Potency [1] | Potency [2] | Potency [3] | max response [4] -23.1% | Potency [5] | Potency [6] | Potency [15] | Potency [16] | Potency [7] | Potency [17] | Potency [8] | Potency [9] | Potency [10] | Potency [12] | Potency [19] | Potency [13]

CCc1c2c(nc3ccc(OC(=O)N4CCC(N5CCCCC5)CC4)cc13)-c1cc3c(c(=O)n1C2)COC(=O)[C@]3(O)CC
inactive: Potency [1] | Potency [2] | Potency [14] | Potency [5] | Potency [6] | Potency [15] | Potency [16] | Potency [17] | Potency [8] | Potency [9] | Potency [11] | Potency [18] | Potency [20] | Potency [13]
active: Potency [4] 2.39 µM | Potency [12] 2.68 µM
